# Source: paper PMC7862700, “An all-to-all approach to the identification of sequence-specific readers for epigenetic DNA modifications on cytosine”
# Legend:
# Experiment in all cases: DAPPL (digital affinity profiling via proximity ligation, sequencing); 10 mM Tris-HCl pH 7.5, 50 mM NaCl, 1 mM DTT, 4% glycerol, room temperature, 30 min; GST-TFs on glutathione beads, 16-mer random dsDNA library, 0.1% formaldehyde crosslink after washing; high values mean tight binding
# FEV = molecular target: T1, FEV (Homo sapiens, UniProt Q99581 1-238); conditions: protein: recombinant; tags: N-terminal GST; dsDNA, one strand shown
# T1 sequence: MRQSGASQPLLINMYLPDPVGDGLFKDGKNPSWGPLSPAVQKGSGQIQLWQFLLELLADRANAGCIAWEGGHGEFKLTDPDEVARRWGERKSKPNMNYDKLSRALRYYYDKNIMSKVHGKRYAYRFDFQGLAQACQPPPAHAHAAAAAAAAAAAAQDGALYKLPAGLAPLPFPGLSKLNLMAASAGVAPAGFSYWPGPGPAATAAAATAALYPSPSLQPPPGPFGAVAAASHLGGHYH
# In short: (§1)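 Binding signal is defined as a hexamer's read frequency for one factor over its frequency for the tag-only sample. To obtain reads, GST-fused human transcription factors were expressed in yeast, captured on glutathione beads, barcoded with DNA and pooled with that sample. Pools met 200 nmole of a 16-mer random double-stranded DNA library in Tris/NaCl/DTT/glycerol buffer for 30 min at room temperature before washing, 0.1% formaldehyde crosslinking, proximity ligation (BsaI/T4 ligase, 1 h, 37 °C), PCR and Illumina NextSeq500 sequencing.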
# ETV5 = ETV5 (Homo sapiens, UniProt P41161 1-510); conditions: protein: recombinant; tags: N-terminal GST; dsDNA, one strand shown
# Chain of ETV5 (P41161 whole entry): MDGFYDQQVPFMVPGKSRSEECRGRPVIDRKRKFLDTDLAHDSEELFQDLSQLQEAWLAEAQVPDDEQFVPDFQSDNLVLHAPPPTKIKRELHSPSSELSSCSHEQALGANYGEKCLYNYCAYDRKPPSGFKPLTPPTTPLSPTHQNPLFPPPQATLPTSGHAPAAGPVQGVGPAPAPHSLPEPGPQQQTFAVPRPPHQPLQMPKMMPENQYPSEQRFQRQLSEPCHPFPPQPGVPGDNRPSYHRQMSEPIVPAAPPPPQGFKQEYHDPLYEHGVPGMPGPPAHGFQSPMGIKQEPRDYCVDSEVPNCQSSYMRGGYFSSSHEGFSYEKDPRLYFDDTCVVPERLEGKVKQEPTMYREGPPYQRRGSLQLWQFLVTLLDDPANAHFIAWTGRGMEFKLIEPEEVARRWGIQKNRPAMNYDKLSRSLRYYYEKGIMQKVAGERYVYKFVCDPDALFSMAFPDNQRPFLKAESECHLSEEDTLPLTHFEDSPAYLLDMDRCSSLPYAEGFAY
# In short: as §1
# HSF1 = HSF1 (Homo sapiens, UniProt Q00613 1-529); conditions: protein: recombinant; tags: N-terminal GST; chain copies: 3; dsDNA, one strand shown
# Chain of HSF1 (Q00613 whole entry): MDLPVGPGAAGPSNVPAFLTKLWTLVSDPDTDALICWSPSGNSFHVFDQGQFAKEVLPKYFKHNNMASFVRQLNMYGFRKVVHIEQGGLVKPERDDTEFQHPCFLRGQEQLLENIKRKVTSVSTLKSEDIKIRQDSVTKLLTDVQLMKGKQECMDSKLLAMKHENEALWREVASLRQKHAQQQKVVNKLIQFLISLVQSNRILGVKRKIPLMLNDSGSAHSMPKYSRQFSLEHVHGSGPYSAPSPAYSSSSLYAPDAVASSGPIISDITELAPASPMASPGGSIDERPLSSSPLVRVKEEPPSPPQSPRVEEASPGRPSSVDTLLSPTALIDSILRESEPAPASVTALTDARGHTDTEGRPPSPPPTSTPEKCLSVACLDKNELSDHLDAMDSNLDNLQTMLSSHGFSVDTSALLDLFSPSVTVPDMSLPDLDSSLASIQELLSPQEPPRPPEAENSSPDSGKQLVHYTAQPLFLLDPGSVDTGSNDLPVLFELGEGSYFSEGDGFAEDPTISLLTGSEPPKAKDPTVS
# In short: as §1
# SPIC = molecular target: T2, SPIC (Homo sapiens, UniProt Q8N5J4 1-248); conditions: protein: recombinant; tags: N-terminal GST; dsDNA, one strand shown
# T2 sequence: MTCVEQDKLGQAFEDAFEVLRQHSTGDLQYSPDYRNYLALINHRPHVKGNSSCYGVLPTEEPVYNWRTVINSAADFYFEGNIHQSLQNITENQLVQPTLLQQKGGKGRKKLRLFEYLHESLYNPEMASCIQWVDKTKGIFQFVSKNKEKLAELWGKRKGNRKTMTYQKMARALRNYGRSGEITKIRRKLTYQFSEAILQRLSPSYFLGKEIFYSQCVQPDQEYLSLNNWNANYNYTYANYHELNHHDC
# In short: as §1
# ELF4 = ELF4 (Homo sapiens, UniProt Q99607 1-663); conditions: protein: recombinant; tags: N-terminal GST; dsDNA, one strand shown
# Chain of ELF4 (Q99607 whole entry): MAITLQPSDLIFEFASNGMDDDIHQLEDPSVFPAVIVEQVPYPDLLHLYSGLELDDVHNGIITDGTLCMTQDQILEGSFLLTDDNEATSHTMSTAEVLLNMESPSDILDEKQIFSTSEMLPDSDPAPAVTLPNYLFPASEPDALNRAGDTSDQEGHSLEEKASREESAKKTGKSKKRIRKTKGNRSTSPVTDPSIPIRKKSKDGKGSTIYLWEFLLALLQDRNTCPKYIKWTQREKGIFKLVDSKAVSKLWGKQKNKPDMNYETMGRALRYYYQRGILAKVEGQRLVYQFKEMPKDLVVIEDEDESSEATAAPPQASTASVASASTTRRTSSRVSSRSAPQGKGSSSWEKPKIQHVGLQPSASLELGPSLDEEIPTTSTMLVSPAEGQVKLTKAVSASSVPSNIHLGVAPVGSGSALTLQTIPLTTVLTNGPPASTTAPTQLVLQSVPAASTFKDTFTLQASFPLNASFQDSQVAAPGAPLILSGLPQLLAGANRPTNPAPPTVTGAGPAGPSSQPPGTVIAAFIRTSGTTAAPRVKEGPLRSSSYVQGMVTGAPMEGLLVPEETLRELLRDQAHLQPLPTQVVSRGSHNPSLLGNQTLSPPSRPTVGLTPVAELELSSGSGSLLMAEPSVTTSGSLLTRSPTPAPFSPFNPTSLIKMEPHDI
# In short: as §1
# ELK4 = molecular target: T3, ELK4 (Homo sapiens, UniProt P28324-2 1-405); conditions: protein: recombinant; tags: N-terminal GST; dsDNA, one strand shown
# T3 sequence: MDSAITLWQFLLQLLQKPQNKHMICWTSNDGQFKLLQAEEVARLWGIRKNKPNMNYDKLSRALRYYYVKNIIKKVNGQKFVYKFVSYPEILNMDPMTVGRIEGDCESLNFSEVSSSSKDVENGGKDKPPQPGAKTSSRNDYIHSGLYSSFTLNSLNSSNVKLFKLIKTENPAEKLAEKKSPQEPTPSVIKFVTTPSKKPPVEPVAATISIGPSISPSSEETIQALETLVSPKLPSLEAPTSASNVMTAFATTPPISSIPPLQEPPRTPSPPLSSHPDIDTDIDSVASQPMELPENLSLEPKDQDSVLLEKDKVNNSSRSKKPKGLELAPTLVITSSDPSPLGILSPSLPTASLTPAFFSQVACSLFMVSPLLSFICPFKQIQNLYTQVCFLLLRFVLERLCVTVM
# In short: as §1
# ETV2 = molecular target: T4, ETV2 (Homo sapiens, UniProt O00321 1-342); conditions: protein: recombinant; tags: N-terminal GST; dsDNA, one strand shown
# T4 sequence: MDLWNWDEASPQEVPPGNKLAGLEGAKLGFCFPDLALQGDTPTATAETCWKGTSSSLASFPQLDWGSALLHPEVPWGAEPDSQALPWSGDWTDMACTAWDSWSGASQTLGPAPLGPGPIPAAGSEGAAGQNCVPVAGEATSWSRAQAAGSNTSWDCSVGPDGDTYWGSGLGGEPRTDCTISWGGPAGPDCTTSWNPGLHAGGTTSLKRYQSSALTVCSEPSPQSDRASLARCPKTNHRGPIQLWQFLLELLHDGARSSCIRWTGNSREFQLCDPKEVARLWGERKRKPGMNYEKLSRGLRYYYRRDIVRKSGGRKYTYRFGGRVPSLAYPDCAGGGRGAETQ
# In short: as §1
# ELF3 = molecular target: T5, ELF3 (Homo sapiens, UniProt P78545 1-371); conditions: protein: recombinant; tags: N-terminal GST; dsDNA, one strand shown
# T5 sequence: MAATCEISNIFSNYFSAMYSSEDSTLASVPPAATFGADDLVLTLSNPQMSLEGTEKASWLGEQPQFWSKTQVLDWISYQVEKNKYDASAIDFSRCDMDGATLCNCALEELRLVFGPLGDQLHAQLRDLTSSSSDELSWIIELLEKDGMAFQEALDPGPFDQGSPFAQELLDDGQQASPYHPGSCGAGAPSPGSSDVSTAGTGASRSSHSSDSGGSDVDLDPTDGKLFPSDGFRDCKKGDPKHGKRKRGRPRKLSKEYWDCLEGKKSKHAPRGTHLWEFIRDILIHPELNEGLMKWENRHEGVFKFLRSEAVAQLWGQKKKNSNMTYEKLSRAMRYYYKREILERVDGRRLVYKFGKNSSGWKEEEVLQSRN
# In short: as §1
# CRX = CRX (Homo sapiens, UniProt O43186 1-299); conditions: protein: recombinant; tags: N-terminal GST; dsDNA, one strand shown
# Chain of CRX (O43186 whole entry): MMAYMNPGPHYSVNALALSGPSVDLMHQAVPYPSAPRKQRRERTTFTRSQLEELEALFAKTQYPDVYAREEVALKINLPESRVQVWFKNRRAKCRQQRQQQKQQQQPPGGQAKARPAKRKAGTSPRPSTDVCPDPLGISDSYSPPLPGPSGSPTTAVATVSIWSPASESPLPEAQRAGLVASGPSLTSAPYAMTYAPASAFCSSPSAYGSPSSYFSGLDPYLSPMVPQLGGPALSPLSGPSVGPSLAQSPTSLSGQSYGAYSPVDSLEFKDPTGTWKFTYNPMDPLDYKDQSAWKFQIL
# In short: as §1
# ETV1 = ETV1 (Homo sapiens, UniProt P50549 1-477); conditions: protein: recombinant; tags: N-terminal GST; dsDNA, one strand shown
# Chain of ETV1 (P50549 whole entry): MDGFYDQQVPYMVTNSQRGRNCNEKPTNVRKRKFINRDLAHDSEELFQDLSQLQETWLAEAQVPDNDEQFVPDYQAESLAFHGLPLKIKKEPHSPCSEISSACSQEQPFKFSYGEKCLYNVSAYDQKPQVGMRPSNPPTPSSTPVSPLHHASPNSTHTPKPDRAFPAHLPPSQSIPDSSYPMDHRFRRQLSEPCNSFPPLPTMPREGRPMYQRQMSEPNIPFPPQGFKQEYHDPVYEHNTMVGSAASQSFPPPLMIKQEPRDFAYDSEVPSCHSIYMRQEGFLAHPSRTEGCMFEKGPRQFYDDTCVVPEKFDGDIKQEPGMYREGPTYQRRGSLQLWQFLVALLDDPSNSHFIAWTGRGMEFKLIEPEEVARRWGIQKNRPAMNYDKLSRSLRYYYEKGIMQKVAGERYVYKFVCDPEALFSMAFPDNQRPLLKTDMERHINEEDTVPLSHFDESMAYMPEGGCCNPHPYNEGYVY
# In short: as §1
# ERF = molecular target: T6, ERF (Homo sapiens, UniProt P50548 1-548); conditions: protein: recombinant; tags: N-terminal GST; dsDNA, one strand shown
# T6 sequence: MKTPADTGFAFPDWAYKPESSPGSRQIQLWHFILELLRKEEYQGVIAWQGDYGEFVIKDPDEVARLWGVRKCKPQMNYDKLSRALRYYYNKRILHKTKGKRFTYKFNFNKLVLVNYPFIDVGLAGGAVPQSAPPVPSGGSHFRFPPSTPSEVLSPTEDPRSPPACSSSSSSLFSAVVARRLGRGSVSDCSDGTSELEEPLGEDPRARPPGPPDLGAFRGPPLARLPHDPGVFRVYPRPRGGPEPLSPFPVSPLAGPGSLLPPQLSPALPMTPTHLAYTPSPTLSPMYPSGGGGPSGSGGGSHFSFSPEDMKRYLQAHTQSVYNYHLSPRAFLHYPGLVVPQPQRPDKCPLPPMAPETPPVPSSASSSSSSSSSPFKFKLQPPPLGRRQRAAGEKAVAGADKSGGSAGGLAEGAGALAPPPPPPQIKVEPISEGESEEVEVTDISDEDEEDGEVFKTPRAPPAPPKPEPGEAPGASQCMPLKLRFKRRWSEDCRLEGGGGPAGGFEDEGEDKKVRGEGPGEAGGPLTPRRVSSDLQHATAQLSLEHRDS
# In short: as §1
# ETV3L = molecular target: T7, ETV3L (Homo sapiens, UniProt Q6ZN32 1-361); conditions: protein: recombinant; tags: N-terminal GST; dsDNA, one strand shown
# T7 sequence: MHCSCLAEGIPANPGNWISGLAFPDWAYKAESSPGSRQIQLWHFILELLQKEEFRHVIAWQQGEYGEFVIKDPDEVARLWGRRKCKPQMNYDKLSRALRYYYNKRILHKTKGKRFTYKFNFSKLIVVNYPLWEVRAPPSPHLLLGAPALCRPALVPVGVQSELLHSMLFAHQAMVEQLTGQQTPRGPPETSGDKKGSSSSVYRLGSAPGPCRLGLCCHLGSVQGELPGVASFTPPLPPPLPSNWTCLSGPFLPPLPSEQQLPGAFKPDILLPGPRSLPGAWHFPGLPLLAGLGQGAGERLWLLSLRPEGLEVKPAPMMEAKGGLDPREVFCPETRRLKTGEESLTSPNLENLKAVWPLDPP
# In short: as §1
# ETS2 = molecular target: T8, ETS2 (Homo sapiens, UniProt P15036 1-469); conditions: protein: recombinant; tags: N-terminal GST; dsDNA, one strand shown
# T8 sequence: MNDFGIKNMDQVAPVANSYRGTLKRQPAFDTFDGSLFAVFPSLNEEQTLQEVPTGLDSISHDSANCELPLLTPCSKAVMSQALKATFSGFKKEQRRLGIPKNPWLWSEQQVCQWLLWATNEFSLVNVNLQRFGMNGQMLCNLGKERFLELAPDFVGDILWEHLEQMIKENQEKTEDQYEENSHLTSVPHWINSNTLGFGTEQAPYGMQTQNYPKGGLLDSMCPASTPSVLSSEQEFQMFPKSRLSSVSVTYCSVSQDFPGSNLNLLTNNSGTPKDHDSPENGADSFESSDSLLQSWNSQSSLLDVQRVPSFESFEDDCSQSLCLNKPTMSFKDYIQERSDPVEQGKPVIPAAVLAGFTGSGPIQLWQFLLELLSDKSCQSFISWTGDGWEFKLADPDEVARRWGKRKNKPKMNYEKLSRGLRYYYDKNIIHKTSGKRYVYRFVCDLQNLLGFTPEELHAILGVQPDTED
# In short: as §1
# SPDEF = molecular target: T9, SPDEF (Homo sapiens, UniProt O95238 1-335); conditions: protein: recombinant; tags: N-terminal GST; dsDNA, one strand shown
# T9 sequence: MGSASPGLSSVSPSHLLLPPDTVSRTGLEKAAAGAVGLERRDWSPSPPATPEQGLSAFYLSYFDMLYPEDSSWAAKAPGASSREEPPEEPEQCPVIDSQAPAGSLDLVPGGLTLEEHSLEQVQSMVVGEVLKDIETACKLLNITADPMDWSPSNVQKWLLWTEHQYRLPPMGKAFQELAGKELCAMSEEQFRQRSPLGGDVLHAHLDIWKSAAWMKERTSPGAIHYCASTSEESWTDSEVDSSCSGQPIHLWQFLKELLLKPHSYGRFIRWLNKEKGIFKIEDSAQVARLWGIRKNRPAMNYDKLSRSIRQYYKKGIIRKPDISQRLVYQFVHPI
# In short: as §1
# ETV7 = molecular target: T10, ETV7 (Homo sapiens, UniProt Q9Y603 1-341); conditions: protein: recombinant; tags: N-terminal GST; dsDNA, one strand shown
# T10 sequence: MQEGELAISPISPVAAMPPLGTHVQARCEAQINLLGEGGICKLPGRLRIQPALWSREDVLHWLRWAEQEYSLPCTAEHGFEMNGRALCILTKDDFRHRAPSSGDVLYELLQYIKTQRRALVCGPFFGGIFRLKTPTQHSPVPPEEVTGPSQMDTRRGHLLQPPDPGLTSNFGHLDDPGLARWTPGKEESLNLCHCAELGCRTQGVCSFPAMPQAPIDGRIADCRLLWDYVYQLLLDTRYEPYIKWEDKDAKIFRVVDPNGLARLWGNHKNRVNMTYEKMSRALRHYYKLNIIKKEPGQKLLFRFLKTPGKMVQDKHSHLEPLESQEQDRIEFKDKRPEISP
# In short: as §1
# ELF5 = molecular target: T11, ELF5 (Homo sapiens, UniProt Q9UKW6-2 1-255); conditions: protein: recombinant; tags: N-terminal GST; dsDNA, one strand shown
# T11 sequence: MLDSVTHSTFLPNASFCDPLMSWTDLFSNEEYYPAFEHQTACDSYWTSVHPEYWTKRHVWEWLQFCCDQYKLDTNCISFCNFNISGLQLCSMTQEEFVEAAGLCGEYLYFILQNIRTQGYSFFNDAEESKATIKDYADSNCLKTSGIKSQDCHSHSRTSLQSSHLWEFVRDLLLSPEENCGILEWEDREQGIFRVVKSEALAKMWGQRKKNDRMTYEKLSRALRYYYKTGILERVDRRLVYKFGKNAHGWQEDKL
# In short: as §1
# ETV3 = molecular target: T12, ETV3 (Homo sapiens, UniProt P41162-2 1-143); conditions: protein: recombinant; tags: N-terminal GST; dsDNA, one strand shown
# T12 sequence: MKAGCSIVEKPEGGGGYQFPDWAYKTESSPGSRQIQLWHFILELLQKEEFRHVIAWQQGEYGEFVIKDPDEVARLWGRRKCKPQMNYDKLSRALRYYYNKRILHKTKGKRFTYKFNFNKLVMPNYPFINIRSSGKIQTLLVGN
# In short: as §1
# ETV6 = ETV6 (Homo sapiens, UniProt P41212 1-452); conditions: protein: recombinant; tags: N-terminal GST; dsDNA, one strand shown
# Chain of ETV6 (P41212 whole entry): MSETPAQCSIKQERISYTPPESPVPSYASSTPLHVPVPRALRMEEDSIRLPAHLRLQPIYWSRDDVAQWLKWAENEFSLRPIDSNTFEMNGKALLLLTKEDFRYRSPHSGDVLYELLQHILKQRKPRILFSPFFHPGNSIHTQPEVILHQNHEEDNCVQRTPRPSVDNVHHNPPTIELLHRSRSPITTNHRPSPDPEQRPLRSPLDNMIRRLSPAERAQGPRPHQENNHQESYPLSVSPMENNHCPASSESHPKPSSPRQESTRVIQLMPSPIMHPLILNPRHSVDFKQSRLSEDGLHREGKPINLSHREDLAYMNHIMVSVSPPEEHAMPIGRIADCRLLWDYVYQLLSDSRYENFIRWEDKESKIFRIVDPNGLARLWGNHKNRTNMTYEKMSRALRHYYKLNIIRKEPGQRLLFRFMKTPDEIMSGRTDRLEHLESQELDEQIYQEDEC
# In short: as §1
sequence,measurement,setting,value
ATCGAC,binding signal,FEV,"1.12 fold enrichment (6-mer frequency, TF over GST control)"
same,binding signal,ETV5,"1.25 fold enrichment (6-mer frequency, TF over GST control)"
same,binding signal,HSF1,"1.16 fold enrichment (6-mer frequency, TF over GST control)"
same,binding signal,SPIC,"1.13 fold enrichment (6-mer frequency, TF over GST control)"
same,binding signal,ELF4,"1.21 fold enrichment (6-mer frequency, TF over GST control)"
same,binding signal,ELK4,"1.26 fold enrichment (6-mer frequency, TF over GST control)"
same,binding signal,ETV2,"1.23 fold enrichment (6-mer frequency, TF over GST control)"
same,binding signal,ELF3,"1.14 fold enrichment (6-mer frequency, TF over GST control)"
same,binding signal,CRX,"1.11 fold enrichment (6-mer frequency, TF over GST control)"
same,binding signal,ETV1,"1.16 fold enrichment (6-mer frequency, TF over GST control)"
same,binding signal,ERF,"1.1 fold enrichment (6-mer frequency, TF over GST control)"
same,binding signal,ETV3L,"1.21 fold enrichment (6-mer frequency, TF over GST control)"
same,binding signal,ETS2,"1.1 fold enrichment (6-mer frequency, TF over GST control)"
same,binding signal,SPDEF,"1.06 fold enrichment (6-mer frequency, TF over GST control)"
same,binding signal,ETV7,"1.28 fold enrichment (6-mer frequency, TF over GST control)"
same,binding signal,ELF5,"1.09 fold enrichment (6-mer frequency, TF over GST control)"
same,binding signal,ETV3,"1.25 fold enrichment (6-mer frequency, TF over GST control)"
same,binding signal,ETV6,"1.21 fold enrichment (6-mer frequency, TF over GST control)"
